Data on 14 compounds can be found in PubChem BioAssay.

Calls of active or inactive are those of the source.

For assay [1], the system named is PRMT1 (protein arginine N-methyltransferase 1). Put plainly: small molecules binding arginine methyltransferase PRMT1 – biochemical, small-molecule microarray, 635 nm fluorescence, primary screen (AID 1088).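 Further: binding of Prmt1 protein to compounds spotted on small-molecule microarray slides.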 The following applies: higher = more signal.
Assay [2] in a line: growth effects on S. cerevisiae YJM789 – YJM789 clinical isolate, OD600, 24 h, basal, primary screen (AID 1089).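 Further: growth of clinical yeast isolate S. cerevisiae YJM 789 seeded 1000 cells per well; test concentration not given here.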 The settings on record: higher = more signal, called active from +8 up or from −8 down.
Assay [3] is described as follows: S. pombe growth modifiers, basal conditions – strain 972, OD600, 24 h, no modulator, primary screen (AID 1090).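 Further: basal condition with compound alone and no growth modifier present; test concentration not given here.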 The settings on record: S. pombe 972 growth, higher = more signal, called active from +8 up or from −8 down.
The nature of assay [4]: budding yeast growth modifiers under rapamycin – strain BY4716, OD600, 96 h, primary screen (AID 1091). Further: test concentration not given here. The settings on record: S. cerevisiae BY4716 + rapamycin, higher = more signal, called active from +8 up or from −8 down.
In assay [5] the target is Torsin-1A-interacting protein 2 (Homo sapiens) (UniProt Q8NFQ8). Put plainly: small molecules binding lysate-expressed LULL1 – cell lysate, human LULL1 lysate, 635/667 nm fluorescence, primary screen (AID 1092).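 Further: probe is lysate of COS7 cells overexpressing human LULL1; score merges per-feature 667 nm fluorescence with signal-to-noise.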 The following applies: small-molecule microarray, hLULL1 lysate binding, 635 nm fluorescence; higher = more signal.
Assay [6] is described as follows: optical density change of DRC41 E. coli – strain DRC41, OD650, 24 h, E. coli filamentation project, primary screen (AID 1093).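 Further: MC1000 strain lacking acrAB efflux and sulA so SOS filamentation is blocked; test concentration not given here.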 The settings on record: E. coli DRC41 growth, higher = more signal, called active from +8 up or from −8 down.
Assay [7] in a line: probe aLefty2 binding to arrayed compounds – biochemical, biotinylated probe, 635/667 nm fluorescence, primary screen (AID 1094).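 Further: score merges spot fluorescence near 667 nm with spot signal-to-noise ratio.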 The settings on record: small-molecule microarray, higher = more signal.
Assay [8] relates to Noggin (protein binding on small-molecule microarray). In words: small molecules binding Noggin protein – biochemical, 635/667 nm fluorescence, primary screen (AID 1095).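 Further: score merges 667 nm feature fluorescence with signal to noise over triplicate slides.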 The settings on record: 635 nm fluorescence, higher = more signal.
Assay [9] deals with Neurogenic locus notch homolog protein 3 (Homo sapiens) (UniProt Q9UM47). Put plainly: small molecules binding NOTCH3 protein – biochemical, 635/667 nm fluorescence, primary screen (AID 1096). The following applies: small-molecule microarray, 635 nm fluorescence, higher = more signal.
Assay [10] in a line: probe aEGFR binding to arrayed compounds – biochemical, biotinylated probe, 635/667 nm fluorescence, primary screen (AID 1097).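 Further: probe is a biotinylated anti-EGFR antibody binding compounds printed on slides; score combines fluorescence near 667 nm and signal to noise of each spot.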 The following applies: small-molecule microarray, higher = more signal.

Sequence of Neurogenic locus notch homolog protein 3 (Homo sapiens) (Q9UM47 whole entry, looked up): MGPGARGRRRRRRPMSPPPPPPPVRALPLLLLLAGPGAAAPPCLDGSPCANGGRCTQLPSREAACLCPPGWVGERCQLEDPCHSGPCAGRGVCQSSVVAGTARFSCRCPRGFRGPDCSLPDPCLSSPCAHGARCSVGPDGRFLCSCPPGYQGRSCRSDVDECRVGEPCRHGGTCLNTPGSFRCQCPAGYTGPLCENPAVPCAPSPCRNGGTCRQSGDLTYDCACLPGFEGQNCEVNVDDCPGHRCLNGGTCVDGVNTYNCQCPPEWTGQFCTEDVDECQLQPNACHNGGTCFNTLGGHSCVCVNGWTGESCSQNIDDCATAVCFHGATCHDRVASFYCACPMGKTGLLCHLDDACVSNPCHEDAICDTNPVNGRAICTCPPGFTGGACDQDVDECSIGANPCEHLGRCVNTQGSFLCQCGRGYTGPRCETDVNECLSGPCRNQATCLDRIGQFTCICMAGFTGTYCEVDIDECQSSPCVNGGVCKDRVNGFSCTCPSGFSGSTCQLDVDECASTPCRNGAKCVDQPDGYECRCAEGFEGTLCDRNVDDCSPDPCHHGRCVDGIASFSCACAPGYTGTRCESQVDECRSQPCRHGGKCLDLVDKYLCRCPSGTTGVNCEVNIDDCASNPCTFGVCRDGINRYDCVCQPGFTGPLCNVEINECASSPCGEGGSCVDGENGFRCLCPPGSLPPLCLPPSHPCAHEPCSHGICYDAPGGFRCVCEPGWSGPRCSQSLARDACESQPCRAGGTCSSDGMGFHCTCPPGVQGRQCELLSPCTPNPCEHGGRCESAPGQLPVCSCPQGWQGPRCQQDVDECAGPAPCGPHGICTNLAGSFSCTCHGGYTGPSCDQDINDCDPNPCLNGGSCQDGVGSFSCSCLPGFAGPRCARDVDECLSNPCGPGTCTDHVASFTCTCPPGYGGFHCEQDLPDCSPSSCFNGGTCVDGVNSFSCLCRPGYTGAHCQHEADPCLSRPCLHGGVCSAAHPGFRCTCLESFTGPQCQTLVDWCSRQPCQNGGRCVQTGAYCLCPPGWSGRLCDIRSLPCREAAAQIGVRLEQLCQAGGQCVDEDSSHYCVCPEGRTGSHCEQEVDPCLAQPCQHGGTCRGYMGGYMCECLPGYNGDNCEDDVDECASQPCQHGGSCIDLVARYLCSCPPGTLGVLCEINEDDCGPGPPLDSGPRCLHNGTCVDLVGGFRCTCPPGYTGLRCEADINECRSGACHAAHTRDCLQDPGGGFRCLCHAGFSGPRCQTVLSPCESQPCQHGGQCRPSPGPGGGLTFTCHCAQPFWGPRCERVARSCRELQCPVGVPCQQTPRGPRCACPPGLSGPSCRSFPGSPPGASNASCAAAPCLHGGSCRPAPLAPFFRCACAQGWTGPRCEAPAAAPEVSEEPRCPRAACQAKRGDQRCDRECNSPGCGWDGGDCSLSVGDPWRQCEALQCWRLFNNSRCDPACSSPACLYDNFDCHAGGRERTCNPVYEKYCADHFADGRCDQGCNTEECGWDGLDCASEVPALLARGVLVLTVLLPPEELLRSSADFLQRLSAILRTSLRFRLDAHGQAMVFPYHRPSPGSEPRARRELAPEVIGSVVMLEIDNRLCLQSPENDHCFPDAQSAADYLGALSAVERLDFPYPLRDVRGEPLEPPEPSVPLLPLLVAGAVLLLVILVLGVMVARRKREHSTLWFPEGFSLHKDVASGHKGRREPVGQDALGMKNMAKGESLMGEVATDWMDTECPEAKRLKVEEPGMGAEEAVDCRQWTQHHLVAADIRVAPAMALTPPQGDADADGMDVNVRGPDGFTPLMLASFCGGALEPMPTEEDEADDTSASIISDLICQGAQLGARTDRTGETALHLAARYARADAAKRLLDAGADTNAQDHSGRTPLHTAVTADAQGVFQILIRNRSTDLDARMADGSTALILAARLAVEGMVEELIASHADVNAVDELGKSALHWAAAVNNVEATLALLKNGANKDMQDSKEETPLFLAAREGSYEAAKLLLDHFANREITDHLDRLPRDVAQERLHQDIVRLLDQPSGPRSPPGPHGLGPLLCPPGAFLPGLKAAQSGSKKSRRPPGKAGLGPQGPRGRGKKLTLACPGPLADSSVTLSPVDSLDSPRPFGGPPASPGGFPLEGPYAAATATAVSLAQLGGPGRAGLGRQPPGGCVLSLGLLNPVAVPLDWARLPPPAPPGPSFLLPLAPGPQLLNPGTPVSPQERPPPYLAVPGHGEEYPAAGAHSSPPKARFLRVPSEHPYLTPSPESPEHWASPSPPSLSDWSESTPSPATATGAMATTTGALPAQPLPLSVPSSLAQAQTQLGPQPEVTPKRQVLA
Sequence of Torsin-1A-interacting protein 2 (Homo sapiens) (Q8NFQ8 whole entry, looked up): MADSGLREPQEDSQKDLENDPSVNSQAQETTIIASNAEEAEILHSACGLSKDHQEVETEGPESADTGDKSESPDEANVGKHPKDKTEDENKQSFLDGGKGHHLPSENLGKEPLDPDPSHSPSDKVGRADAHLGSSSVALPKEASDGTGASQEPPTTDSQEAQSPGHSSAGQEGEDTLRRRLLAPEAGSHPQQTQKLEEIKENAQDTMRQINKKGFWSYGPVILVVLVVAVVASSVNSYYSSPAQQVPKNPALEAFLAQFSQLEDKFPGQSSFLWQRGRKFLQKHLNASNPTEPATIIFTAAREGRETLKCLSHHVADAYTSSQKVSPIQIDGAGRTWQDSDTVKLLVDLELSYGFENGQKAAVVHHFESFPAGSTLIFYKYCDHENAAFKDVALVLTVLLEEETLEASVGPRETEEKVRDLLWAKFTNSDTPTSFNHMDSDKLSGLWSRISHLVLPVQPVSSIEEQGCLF

As for `COCCOC(=O)N1C(=O)[C@@]2(c3cc(C#CCNC(N)=O)ccc31)[C@H](c1ccc(O)cc1)N1[C@H](c3ccccc3)[C@H](c3ccccc3)OC(=O)[C@H]1[C@@H]2C(=O)N1CCc2cc(OC)c(OC)cc2C1`, the composite z-score in assay [1] was 1.29; in [5] it was 1.47; in [7] it was -0.0475; in assay [8] it was 0.978; in assay [9], 0.636; in assay [10], -0.0967. The z-score in assay [2] was 1.05 (inactive); in assay [3] it was 0.123 (inactive); in assay [4], 1.84 (inactive); in [6], -0.732 (inactive).

As for `C=C(CCCC)/C(=C/C[C@@H](OC(C)=O)c1cccc(OCCO)c1)c1cc(C(=O)OC)ccc1OC`, the composite z-score is 1.57 in assay [1]; 0.709 in assay [5]; -0.0524 in [7]; 0.656 in assay [8]; 0.0716 in [9]; -0.0698 in [10]. The z-score was -0.397 (inactive) in assay [2], 0.86 (inactive) in [3], -0.709 (inactive) in [4] and 0.236 (inactive) in [6].

As for `COc1cc(Cc2cc3c(c(-c4ccccc4)n2)[Si](C(C)C)(C(C)C)OC3)cc(OC)c1OC`, the composite z-score in assay [1] was -0.313; in [5] it was -0.501; in [7], -0.0991; in assay [8] it was 0.331; in [9] it was -0.108; in [10], -0.0864. Further, the z-score in [2] is 0.208 (inactive); in assay [3] it was -0.949 (inactive); in [4] it was -0.573 (inactive); in assay [6], 1.22 (inactive).

As to `Cc1c(NC(=O)/C(C#N)=C/C=C/c2ccc([N+](=O)[O-])cc2)c(=O)n(-c2ccccc2)n1C`, the composite z-score in assay [1] was 1.49; in assay [5], 3.17; in [7], -0.022; in [8], 0.305; in assay [9] it was 1.04; in [10], 0.0506. In addition, the z-score is 0.437 (inactive) in [2], -0.914 (inactive) in assay [3], 0.0795 (inactive) in [4] and -1.46 (inactive) in [6].

On to `C[C@@]1([C@@H](NS(=O)(=O)c2cccc3cccnc23)c2ccc(-c3ccccc3)cc2)C[C@H]1C1CCCCC1`, for which the composite z-score in [1] was 0.79; in assay [5], 2.47; in assay [7], 0.134; in [8], -0.0642; in assay [9], 0.818; in assay [10], -0.0316. The z-score in [2] is 0.523 (inactive); in assay [3], 0.381 (inactive); in assay [4], 1.41 (inactive); in [6], -1.89 (inactive).

Regarding `C=CCNC(=O)[C@@H]1[C@H]2C(=O)O[C@H](c3ccccc3)[C@H](c3ccccc3)N2[C@H](c2ccc(OCCO)cc2)[C@@]12C(=O)Nc1ccc(C#CCNC(N)=O)cc12`, the composite z-score in assay [1] is 0.872; in [5] it was 1.8; in [7], -0.0368; in [8] it was 0.216; in assay [9], 0.266; in [10], -0.182. Also, the z-score in assay [2] is 0.696 (inactive); in assay [3] it was -0.279 (inactive); in assay [4] it was 1.92 (inactive); in [6], 0.0528 (inactive).

In the case of `[N-]=[N+]=NCc1ccccc1[C@H]1OC(c2ccc(OCCCO)cc2)=N[C@@]1(CCS(=O)(=O)c1ccccc1)C(=O)O`, the composite z-score in [1] was 0.0361; in assay [5], 3.11; in assay [7] it was 0.021; in assay [8], -0.482; in assay [9], 0.253; in [10], -0.067. Also, the z-score in assay [2] was -0.791 (inactive); in assay [3], -0.155 (inactive); in assay [4], -0.814 (inactive); in assay [6], 0.32 (inactive).

With `COC(=O)[C@@]1(Cc2ccc(F)cc2)[C@@H]2C(=CC(=O)[C@H]2CC(=O)C(=O)N2CCCC2)CN1C(=O)c1ccccc1`, the composite z-score was found to be 1.55 in assay [1]; 3.6 in assay [5]; 1.34 in assay [7]; 1.32 in [8]; 1.13 in [9]; 1.08 in assay [10]. The z-score in assay [2] is -0.403 (inactive); in [3] it was 0.0239 (inactive); in assay [4], 0.413 (inactive); in assay [6], -0.074 (inactive).

For the compound `C[C@]1(C(=O)O)c2ccccc2C(=O)N(Cc2cc(C(F)(F)F)cc(C(F)(F)F)c2)[C@H]1c1ccc(CO)cc1`, the composite z-score in [1] is 1.43; in [5], 0.834; in assay [7] it was -0.141; in assay [8], 0.414; in assay [9], 0.483; in assay [10] it was -0.186. Besides, the z-score is 0.652 (inactive) in assay [2], 0.559 (inactive) in assay [3], -0.754 (inactive) in [4] and 0.305 (inactive) in [6].

Regarding `CC(CO)N1C(=O)[C@@H]2[C@H]3C(=O)OCC=C[C@H]3OC23C=CCN(c2ccc4ccccc4c2)C(=O)[C@@H]13` (stereo not given in full), the composite z-score in assay [1] is -0.534; in assay [5], -1.16; in assay [7], 0.111; in assay [8], -1.89; in [9], -1.4; in [10], -0.301. For the same compound, the z-score was -0.112 (inactive) in [2], -0.688 (inactive) in [3], -0.128 (inactive) in assay [4] and -0.594 (inactive) in assay [6].

With `CO[C@H]1O[C@H](CO)[C@@H](OC(=O)Nc2cccc(F)c2)[C@H](OC(=O)c2cc3ccccc3[nH]2)[C@H]1OC(=O)c1cc2ccccc2[nH]1`, the composite z-score in assay [1] is 0.669; in assay [5] it was 0.338; in assay [7], -0.15; in assay [8], 0.696; in [9], 0.0453; in [10], -0.1. The z-score in assay [2] is -2 (inactive); in assay [3] it was 0.201 (inactive); in assay [4], 0.296 (inactive); in [6], -0.178 (inactive).

Consider `CN1C(=O)C2C(C1=O)C1C=C(CCCO)C2C(C2CC2)N1C` (stereo not given), for which the composite z-score in assay [1] was 0.74; in [5] it was 2.52; in assay [7], -0.0812; in assay [8], -0.21; in assay [9] it was -0.312; in assay [10], -0.0922. Also, the z-score was -1.39 (inactive) in [2], -0.339 (inactive) in [3], -0.517 (inactive) in assay [4] and -0.797 (inactive) in assay [6].

As to `O=C1NC(=O)C2C1C=CC(C(O)C(c1ccccc1)c1ccccc1)N2Nc1ccccn1` (stereo not given), the composite z-score in [1] is 0.72; in assay [5], 1.27; in assay [7], 0.673; in [8], -0.0976; in assay [9] it was 0.0943; in assay [10], 0.389. Further, the z-score in assay [2] was 0.583 (inactive); in assay [3] it was 1.44 (inactive); in assay [4], -0.968 (inactive); in assay [6], -0.519 (inactive).

On to `CN(C)CCCCCCNC(=O)[C@@H]1C[C@@H]2C(=O)N[C@@H](CCCC[N+](C)(C)C)C(=O)N2[C@@H]1c1cccc(OCCO)c1`, for which the composite z-score in assay [1] is -0.357; in assay [5], 2.79; in assay [7] it was 0.141; in [8], -0.349; in assay [9], 0.363; in [10], -0.108. For the same compound, the z-score in [2] is -3.6 (inactive); in [3], -1 (inactive); in assay [4] it was -1.17 (inactive); in assay [6] it was 0.797 (inactive).
